Screen size: about 140,000 compounds; about 2,100 (1.5%) were called active. The entries come from a sample that favours actives as a whole. Values without a mark were called inactive. Rule as the data show it: active = protection mostly above about 24% (no sharp cut-off); inactive = mostly below about 26%.

A short description of this assay: blockers of measles virus-induced cell death – single point, MLSMR library, absorbance, measles RdRp inhibitor project, primary screen (AID 841). The settings on record: Measles virus-infected cells, CPE protection, at 4 µM, stronger effect = higher value.
Turning to `O=C(Nc1cccc(S(=O)(=O)N2CCCCC2)c1)c1ccc2c(c1)OCO2`, the protection (pct of control) is 8.22%.

Turning to `COc1ccccc1CC(=O)Nc1ccc([N+](=O)[O-])cc1OC`, the protection (pct of control) is 14.5%.

For `Cc1nn(-c2ccccc2)c(Cl)c1/C=C/C(=O)c1ccc(O)cc1`, the protection (pct of control) was 21.9%.

Take `Cc1nnc(SCC(=O)N/N=C/c2cn(-c3ccccc3)nc2-c2ccc(F)cc2)n1-c1ccccc1`: the protection (pct of control) is 50.4% (active).

Regarding `O=C(CN1CCOCC1)N1CCCc2c1c(=O)oc1ccc(OCc3ccccc3)cc21`, the protection (pct of control) was 20.5% (active).

As to `CCOc1ccc(Nc2nc(Cc3nnc(SCC(=O)c4ccc(C)cc4)o3)cs2)cc1`, the protection (pct of control) is 31.3% (active).

`CSc1ccc(/C=C/C(=O)NC23CC4CC(CC(C4)C2)C3)cc1`: the protection (pct of control) was 2.59%.

Consider `CCc1nc(Nc2ccc3nccnc3c2)c2oc3ccccc3c2n1`, for which the protection (pct of control) is 5.78%.

As to `CCOC(=O)N1CCN(CC(=O)c2c(C)[nH]c3ccccc23)CC1`, the protection (pct of control) is 5.34%.

Regarding `CCOC(=O)NCc1ccc2c(c1)OCO2`, the protection (pct of control) was 22%.

As for `COc1ccc(CCNC(=O)COC(=O)C2CCCCC2)cc1`, the protection (pct of control) is 7.59%.

For the molecule `CCOC(=O)c1c(C)n(C)c2ccc(OC)c(NS(=O)(=O)CC)c12`, the protection (pct of control) was 7.46%.

In the case of `Cc1ccc(Cn2ccc(NC(=O)c3cc(C(C)C)on3)n2)cc1`, the protection (pct of control) was 10.8%.

Turning to `CCOC(=O)CNC(=O)/C=C/c1c(Cl)cccc1Cl`, the protection (pct of control) was 1.29%.

On to `COc1ccccc1NC(=O)CSc1nnc(Cc2cccn2C)n1-c1ccc(F)cc1`, for which the protection (pct of control) was 15.6%.

For the molecule `Cn1ncc2c(NNC(=O)Cc3cccc4ccccc34)ncnc21`, the protection (pct of control) was 26.4% (active).

With `CN1CCN(S(=O)(=O)c2ccc(NC(=O)c3ccco3)cc2)CC1`, the protection (pct of control) is 12.2%.

Regarding `CCn1c(C(C)NC(=O)c2ccc(C)cc2)n[nH]c1=S` (centres undefined), the protection (pct of control) is 13.2%.

Take `CCOc1ccc(Nc2nc(Cc3nnc(SCC(=O)NC4CCCC4)n3C)cs2)cc1`: the protection (pct of control) is 4.14%.

With `COC(=O)c1ccccc1NC(=O)CSc1nnnn1C`, the protection (pct of control) is 30.8%.

As for `CO/N=C(\N)c1ccc([N+](=O)[O-])cc1`, the protection (pct of control) is 2.5%.

On to `Cc1noc(C)c1COC(=O)Cn1c(C)nc2ccccc21`, for which the protection (pct of control) is 7.94%.

Take `Cc1cc(C)c(NC(=O)CS(=O)CC(=O)Nc2cccnc2)c(C)c1` (centres undefined): the protection (pct of control) was 56.7% (active).

In the case of `CCOC(=O)c1c(NC(=O)Cn2nc(C(F)(F)F)cc2C)sc2c1CCC2`, the protection (pct of control) is 20.5%.

In the case of `Cc1ccccc1C(OCCN(C)C)C1CCCCC1` (centres undefined), the protection (pct of control) was 53.1% (active).

For the molecule `COCCCNC(=S)NC(=O)c1ccc([N+](=O)[O-])cc1`, the protection (pct of control) is 65.1% (active).

Consider `N#CCSc1nc2c(c(=O)n1Cc1ccccc1)C1(CCCC1)Cc1ccccc1-2`, for which the protection (pct of control) is 1.58%.

With `CCc1c(C)sc(NC(=O)/C=C/c2ccc3c(c2)OCO3)c1C(=O)OC`, the protection (pct of control) was 3.56%.

Consider `CCCCCOC(=O)NCCOC(=O)Nc1ccc(C(=O)OCC)cc1`, for which the protection (pct of control) was 3.01%.

On to `CCOC(=O)c1c(C)nc(-c2ccccc2)nc1NC(=O)C(C)C`, for which the protection (pct of control) is 92.6% (active).

Consider `COc1ccc(NC(=O)COC(=O)c2ccc(NS(=O)(=O)/C=C/c3ccccc3)cc2)cc1`, for which the protection (pct of control) was 6.22%.

Consider `CC(=O)NNC1=Nc2ccccc2N(C)C(C)C1` (centres undefined), for which the protection (pct of control) was 14.9%.

Turning to `CSCc1cc(N2CCOCC2)nc(SCc2ccc(Cl)cc2Cl)n1`, the protection (pct of control) was 71.8% (active).

With `CCCCCC(=O)NC(=S)NNC(=O)c1ccc([N+](=O)[O-])cc1`, the protection (pct of control) was 3.27%.

Consider `CCOc1ccc(S(=O)(=O)n2ccnc2)c2ccccc12`, for which the protection (pct of control) was 40.7% (active).

In the case of `CCCCN1C(=O)CCC(C(=O)O)C1c1ccc(OC)cc1` (centres undefined), the protection (pct of control) was 18.6%.

In the case of `Cn1c2c(c(=O)n(C)c1=O)[C@@H]1c3c(ccc4ccccc34)OC[C@@H]1CO2`, the protection (pct of control) was 38.9% (active).

`COc1ccc(C2CC(c3ccccc3)=NN2C(=O)c2ccc(Cl)c([N+](=O)[O-])c2)cc1` (centres undefined): the protection (pct of control) is 5.64%.

Take `CCOC(=O)c1sc(NC(=O)COc2ncnc3ccccc23)c(C(=O)OCC)c1C`: the protection (pct of control) is 23.3%.

For `Cn1cccc1C(=O)Nc1nccs1`, the protection (pct of control) was 0.78%.

Take `CC(=C1C(=O)c2ccccc2C1=O)N1CCN(c2ccccn2)CC1`: the protection (pct of control) is 4%.

With `CCOC(=O)c1c(NC(=O)c2ccc(Br)o2)sc2c1CCCC2`, the protection (pct of control) was 27.8% (active).

`CCCOC(=O)c1[nH]c2c(c1C)C(=O)CC(c1cc(OC)c(OC)c(OC)c1)C2` (centres undefined): the protection (pct of control) is 2.5%.

Regarding `O=C(/C=C/c1ccc(F)cc1)Nc1cccc(S(=O)(=O)Nc2cccc(C(F)(F)F)c2)c1`, the protection (pct of control) was 9.17%.

Consider `Cc1cccc(C(=O)NC(=S)N2CCN(c3ccc([N+](=O)[O-])cc3)CC2)c1`, for which the protection (pct of control) was 6.39%.

As to `COc1ccc(CNC(=O)CN(Cc2ccc(Cl)cc2)S(C)(=O)=O)cc1`, the protection (pct of control) is 24.2%.

`CCCc1cc(=O)[nH]c(SCC(=O)OCc2ccccc2)n1`: the protection (pct of control) is 13.7%.

As to `CC(OC(=O)CNS(=O)(=O)/C=C/c1ccccc1)C(=O)Nc1ccc(S(=O)(=O)N2CCCC2)cc1` (centres undefined), the protection (pct of control) is 8.77%.

In the case of `COC(=O)c1ccc(C(=O)OC)c(NC(=S)N2CCN(c3ccc(F)cc3)CC2)c1`, the protection (pct of control) is 54.6% (active).

In the case of `O=C(C(Cl)Cl)N1CCN(c2ccccn2)CC1`, the protection (pct of control) was 29.5% (active).

In the case of `Cc1nn(Cc2ccc(F)cc2)c(C)c1NC(=O)c1cccnc1Cl`, the protection (pct of control) was 10.5%.

`CC(C)(C)c1ccc(NC(=O)COC(=O)CCc2nc3ccccc3c(=O)[nH]2)cc1`: the protection (pct of control) was 4.79%.

Take `CCCCC(=O)N(c1ccc(OC)cc1)C1C=CS(=O)(=O)C1` (centres undefined): the protection (pct of control) is 43.6% (active).

On to `CCC(=O)N1c2ccc(S(=O)(=O)CCC(=O)N3CCN(c4ccccc4)CC3)cc2CC1C` (centres undefined), for which the protection (pct of control) was 8.07%.

For `Cc1cc(C)cc(OCC(=O)NNC(=O)CCN2C(=O)c3ccccc3C2=O)c1`, the protection (pct of control) was 9.19%.

Regarding `O=S(=O)(c1ccc(F)cc1)N1CCN(C(=S)NCc2ccco2)CC1`, the protection (pct of control) is 18.5%.

Consider `Cc1ccccc1C(OCC(O)CN1CCCCC1CCO)c1ccccc1` (centres undefined), for which the protection (pct of control) is 4.74%.

As for `COc1ccc(C(=O)Nc2sc(C)c(C)c2CN2CCOCC2)cc1`, the protection (pct of control) is 13.1%.

Regarding `OC(COc1ccccc1)Cn1cc(Br)cn1` (centres undefined), the protection (pct of control) was 17.3%.

Take `CC1(C)CC(=O)C2=C(C1)Nc1cc(C(=O)c3ccccc3)ccc1NC2c1ccccn1` (centres undefined): the protection (pct of control) is 2.11%.

With `CCCCCC(=O)Nc1ccc(C(=O)N/N=C/c2ccc([N+](=O)[O-])cc2)cc1`, the protection (pct of control) was 25.1%.

Consider `COc1cc(C)c(C(C)C)cc1S(=O)(=O)n1ccnc1`, for which the protection (pct of control) was 24.3%.

With `O=C(NCC1CCCO1)c1ccc2ccccc2n1` (centres undefined), the protection (pct of control) was 9.11%.

Turning to `COc1ccc(Cl)cc1C(=O)NCc1cn(C)nc1C`, the protection (pct of control) is 42.3% (active).

Regarding `COC(=O)[C@H](C)[C@H]1C[C@]1(C)[C@H](NC(=O)OCc1ccccc1)c1ccccc1`, the protection (pct of control) is 3.04%.

As for `Cc1cccc(CSc2nnc(Cn3c(=O)sc4ccccc43)n2C)c1`, the protection (pct of control) was 11.3%.

Turning to `CNC(=S)N/N=C/c1ccc(OCc2ccccc2)c(Br)c1`, the protection (pct of control) was 4.55%.

With `Cn1nccc1CNC(=O)c1ccnn1C`, the protection (pct of control) was 24.5%.

As for `COc1cc2c(cc1/C=C1/NC(=O)N(c3ccccc3)C1=O)OCO2`, the protection (pct of control) was 22.7%.

As for `CCNc1ccc(C(=O)OCC(=O)N2c3ccccc3NC(=O)C2(C)C)cc1[N+](=O)[O-]`, the protection (pct of control) was 5.03%.

Turning to `COC(=O)C(C)Sc1nc2c(c(=O)n(C)c(=O)n2C)n1Cc1cccc(C)c1` (centres undefined), the protection (pct of control) is 13.3%.

As for `Cc1ccc(C(=O)/C=C/c2c(C)nn(-c3ccccc3)c2Cl)cc1`, the protection (pct of control) is 60.1% (active).

In the case of `CCN(CC)S(=O)(=O)c1ccc(C)c(NC(=O)COc2ccc(Br)cc2Cl)c1`, the protection (pct of control) is 52.8% (active).

With `COc1ccc(Cl)cc1C(=O)NCC#N`, the protection (pct of control) was 16.7%.

Consider `Cc1cc(C)nc(SC2CCCCC2NS(=O)(=O)c2ccc(Cl)cc2)n1` (centres undefined), for which the protection (pct of control) was 24.5%.

On to `CC1(C)C=C2[C@H]3CC[C@@H]4[C@@]5(C)CCC(=O)C(C)(C)[C@@H]5CC[C@@]4(C)[C@]3(C)CC[C@@]2(C(=O)O)CC1`, for which the protection (pct of control) was 44.7% (active).

With `Cc1cc([N+](=O)[O-])nn1CC(=O)Nc1ccc(Cc2ccncc2)cc1`, the protection (pct of control) is 3.88%.

In the case of `CC(=O)N1C(C)c2ccccc2C(C)(C)CC12CCCCC2` (centres undefined), the protection (pct of control) was 1.83%.

For the molecule `CCOC(=O)c1c(-c2ccccc2)csc1NC(=S)NC(=O)c1ccccc1`, the protection (pct of control) was 9.01%.

Turning to `O=C(CSc1nc2c(cnn2-c2ccc(F)cc2)c(=O)[nH]1)N1CCCCCC1`, the protection (pct of control) was 6.65%.

For the molecule `CCC(C)NCCOCCOc1ccc(Br)cc1C` (centres undefined), the protection (pct of control) was 5.1%.

On to `O=C1CCCC(O)=C1N=Nc1ccc2ncsc2c1`, for which the protection (pct of control) is 4.07%.

Turning to `CSCc1cc(N(C)C)nc(SCc2ccc(Cl)cc2Cl)n1`, the protection (pct of control) was 3.22%.

For `Cc1cc(C(=O)CSc2nc(N)cc(=O)[nH]2)c(C)n1-c1cccc(F)c1`, the protection (pct of control) was 24.8%.

Turning to `Cc1cc(=O)n2nc(N3CCCC(C(=O)N4CCN(C)CC4)C3)sc2n1` (centres undefined), the protection (pct of control) is 14.9%.

Consider `CCOCC(=O)Nc1sc2c(c1C(=O)OCC)CCCC2`, for which the protection (pct of control) was 7.18%.

Consider `O=C(C/C(=N\NC(=O)c1ccccc1Br)C(F)(F)F)c1cccs1`, for which the protection (pct of control) is 9.78%.

For `CCOc1ccc(NC(=O)c2ccc(CSc3nnnn3C)cc2)cc1`, the protection (pct of control) was 10.1%.

In the case of `CCOc1cc(/C=N/O)ccc1OCc1ccccc1F`, the protection (pct of control) is 36.5% (active).

Regarding `CCN(CC)C(=O)c1sc(NC(=O)c2ccco2)c(C#N)c1C`, the protection (pct of control) was 10.4%.

Turning to `O=C1CC(c2cccc(F)c2)C2=C(CCCC2=O)N1` (centres undefined), the protection (pct of control) is 11.2%.

Consider `C=CCn1c(=N)n(CC(O)COc2ccc(OC)cc2)c2ccccc21` (centres undefined), for which the protection (pct of control) was 19.9%.

With `Cc1cc(C)c(S(=O)(=O)c2ccccc2)c(OC(=O)c2c(F)cccc2Cl)n1`, the protection (pct of control) is 38.9% (active).

With `O=C(COc1ccc([N+](=O)[O-])cc1)Nc1ccc(N2CCCC2)cc1`, the protection (pct of control) was 18.8%.

Regarding `COc1ccc(S(=O)(=O)NC(C)C)cc1C(=O)NC1CCCCC1`, the protection (pct of control) is 6.76%.

With `COc1cc(OC)nc(NC(=O)CCl)n1`, the protection (pct of control) was 15.4%.

For `CC(=O)c1ccc(N2CCN(C(=O)c3ccc4nc[nH]c4c3)CC2)cc1`, the protection (pct of control) was 20.3%.

`Cc1ccc(NC(=S)N2CCN(c3ncccn3)CC2)cc1C`: the protection (pct of control) was 12.6%.

With `O=C(Nc1ccccc1Cl)c1ccccc1S(=O)(=O)c1ccccc1[N+](=O)[O-]`, the protection (pct of control) is 2.96%.

The values above are taken from PubChem BioAssay AID841 (Emory University Molecular Libraries Screening Center, 2007).
